# Bioassay records (PubChem BioAssay)
# Sampled rows, rich in hits. Any-hit rate of the full collection: about 6%.
# Chronic BCR inh: inhibitors of chronic active B-cell receptor signaling; ABC-DLBCL IkBa-CBG/CBR reporter, luminescence ratio, 4 h; Potency, µM (highest dose often 46.1 µM), for the others: top-dose activity change, negative = inhibition, usual class: inhibitors; 340,000 tested, 0.05% active; active = well fitted inhibition curve with a large enough effect in the signal ratio, with a control signal flat, not every such curve was filed as active; inconclusive = small, poorly fitted or top-dose-only effect, or effect the other way, or a change in a side signal; the % refers to the signal ratio;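 also: potency is read from the fitted curve at half-maximal effect; plate controls were basal doxycycline-induced cells for no effect and cells given 10 µM MG132 for full effect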
#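 Compounds up to 46 uM were incubated four hours with TMD8 cells whose green CBG68 luciferase is fused to IkappaBalpha; red CBR luminescence normalised the signal, and concentration-effect curves were fitted to fusion, red and ratio data.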
# D1 ag: activates the human D1 dopamine receptor | activation, % at 2 µM | 360,000 tested, 1% active | HEK293 T-REx D1 cells, calcium flux, agonist mode | AID 504660 | P21728; in the data active = activation above about 30%; also: 0% is about no effect
# Target sequence (P21728 whole entry, looked up): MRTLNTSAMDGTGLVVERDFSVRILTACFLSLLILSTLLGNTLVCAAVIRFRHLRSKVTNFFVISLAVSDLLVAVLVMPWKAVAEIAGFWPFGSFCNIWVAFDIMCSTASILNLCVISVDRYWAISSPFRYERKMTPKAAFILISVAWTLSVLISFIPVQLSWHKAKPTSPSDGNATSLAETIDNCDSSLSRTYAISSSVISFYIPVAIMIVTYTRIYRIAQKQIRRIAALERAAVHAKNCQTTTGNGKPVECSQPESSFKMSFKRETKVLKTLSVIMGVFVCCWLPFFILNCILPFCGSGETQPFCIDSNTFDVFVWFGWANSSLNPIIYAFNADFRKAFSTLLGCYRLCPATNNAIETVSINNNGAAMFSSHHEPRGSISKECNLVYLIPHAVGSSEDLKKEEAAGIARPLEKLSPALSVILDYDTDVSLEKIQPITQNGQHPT
#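 Agonism was scored from calcium flux recorded over 180 s (1 read/s) after pintool compound addition, following a 10-cycle baseline. Cells were inducible force-coupled HEK293 TREx D1, plated overnight at 30 C and loaded with no-wash calcium dye.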
# D1 antag: blocks dopamine activation of the human D1 receptor; HEK293 TREx D1 cells, calcium flux, dopamine EC80; active compounds read low; P21728; AID 504652; activity change, negative = inhibition, % at 10 µM; 360,000 tested, 3.2% active; in the data active = activity change below about -30%; also: % is scaled to controls: 0 for no effect and ±100 for the full control effect
#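 Tetracycline-induced HEK293 Trex D1 cells, force-coupled to calcium, dye-loaded; compounds added and read 180 s, then EC80 dopamine added and calcium flux tracked kinetically another 180 s.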
# D1 potentiator: human D1 dopamine receptor positive modulation | HEK293 TREx D1 cells, calcium flux, dopamine EC20 potentiation | potentiation, % at 10 µM | AID 504651 | 360,000 tested, 0.036% active; in the data active = potentiation above about 30%; also: 0% is about no effect
# DRD3 antagonist: antagonists of human D3 dopamine receptor | D3R cells, DiscoveRx beta-arrestin luminescence, antagonist mode; active compounds read low | max response, negative = inhibition, % | 360,000 tested, 2.5% active; in the data active = max response below about -50%; inconclusive = no clear call, values can overlap the other calls; also: % is scaled to controls: 0 for no effect and ±100 for the full control effect
#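 Cells plated overnight at 1500 cells/well, then exposed to library compounds with dopamine controls for 90 minutes at 37 degrees C. DiscoveRx reagent added for 30–60 minutes at room temperature; luminescence read, quantitative HTS format.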
# D3 ag: agonists of human D3 dopamine receptor; max activation, %; D3R DiscoveRx beta-arrestin cells, luminescence, 90 min; AID 652048; 410,000 tested, 0.58% active; in the data active = max activation above about 30%; also: 0% is about no effect
#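 Agonist mode: compounds and dopamine controls were applied to plated cells for 90 min at 37 degrees C after an overnight attachment at 1500 cells/well. Luminescent read-out followed 30 - 60 minutes at room temperature with DiscoveRx detection reagent.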
# * hit, by the source's call; ? = inconclusive; . = no result given.
SMILES,Chronic BCR inh,D1 ag,D1 antag,D1 potentiator,DRD3 antagonist,D3 ag
Cc1ccc(-n2ncc3c(N4CCN(c5ccc(F)cc5)CC4)ncnc32)cc1,-2.8%,0.7,0.8,-0.7,.,8.3
COc1ccc(N2CCN(C(=O)CCCCCn3c(=S)[nH]c4ccc(N5CCOCC5)cc4c3=O)CC2)cc1,.,.,.,.,116.5,4.5
COc1cccc(NC(=O)Cn2c(-c3nonc3N)nc3ccccc32)c1,.,5.4,4.8,-1.9,.,-2.1
Cc1ccc(Cn2cnc3nc4c(cc3c2=O)CC(C)CC4)cc1 (centres undefined),.,1.7,3.8,2.8,.,-3.8
CCOC(=O)c1ccc(NC(=O)Nc2ccon2)cc1,?,8.7,-11.2,-2.1,?,-10.4
Cc1cccc(C)c1C(O)c1ncc(-c2cccc3ccccc23)[nH]1 (centres undefined),.,.,.,.,-75.7*,0.8
Cc1cc(=O)[nH]c2nnc(SCC(=O)NC(C)(C)C)n12,4.9%,-3.3,.,-1.4,.,-7.8
CCOc1ccccc1CNC(=O)CCc1c(C)nn(-c2ccc(N3CCCCC3)nn2)c1C,.,3.8,-17.6,-2.6,.,-4.2
COC(=O)c1cc(CN2CCN(c3ccccc3C)CC2)ccc1O,-12.4%,1.7,-5.9,-3.8,-80.0*,-62.8
COc1ccccc1NC(=S)NNC(=O)c1c(Cl)c(C)nn1C,-5.3%,20.0,-11.2,-5.8,-14.7,4.2
CC(NC(=O)CCCN1C(=O)c2ccccc2C1=O)c1ccc2c(c1)CCCC2 (centres undefined),?,2.7,-39.5*,9.2,5.0,-6.0
O=C(COC(=O)CCc1nc2ccccc2s1)Nc1ccc(S(=O)(=O)N2CCOCC2)cc1,2.9%,3.6,-3.3,0.8,5.7,-0.4
O=c1c2c(n3cnnc3n1-c1ccccc1)-c1ccccc1CC21CCCC1,0.3%,1.3,3.2,-2.7,-22.8,1.2
Cc1cc(C)n(CCNC(=O)[C@H]2O[C@@H](n3ccc(N)nc3=O)[C@H](O)[C@@H]2O)n1,.,.,.,.,-16.6,0.8
CC(C)C[C@H]1COCCS(=O)(=O)N1Cc1ccccc1F,.,.,.,.,-4.5,41.8*
O=C(NCc1ccc(Cl)nc1)c1ccc2nc([C@@H]3O[C@H](CO)[C@H](O)[C@H](O)[C@H]3O)[nH]c2c1,.,.,.,.,-12.4,-0.8
CC(=O)c1cn(C)c(=O)[nH]c1=O,7.0%,-0.2,-11.7,-2.5,-8.4,1.4
Cc1c(C(=O)NCc2ccccc2C(F)(F)F)sc(=O)n1Cc1ccccc1C#N,.,.,.,.,1.5,3.0
C=CCSc1nc2ccccc2n1C(=O)/C=C/c1cc(OC)c(OC)c(OC)c1,?,2.6,-8.9,-1.7,-60.9*,-53.6
O[C@@H](CNC[C@H](O)c1ccccc1)c1ccccc1,8.1%,1.4,4.8,3.2,-4.7,-2.4
COc1ccc(O)c(-c2[nH]ncc2C(=O)c2ccccc2)c1,2.8%,3.5,-13.8,-4.4,-57.1*,-5.5
COc1ccc2c(c1)N(C[C@H](C)CN(C)C)c1ccccc1S2,.,.,.,.,-106.4*,-93.0
CC1(C(=O)Nc2cnc3ccccc3c2)CCN1C(=O)CCc1ccccc1 (centres undefined),.,.,.,.,0.0,53.9*
CCCCn1nc(C(=O)N(CCOC)c2c(N)n(CCCC)c(=O)[nH]c2=O)c2ccccc2c1=O,-0.6%,5.7,-30.4*,.,8.1,0.6
CCN1CCN(Cc2cccc(Oc3ccc(Cl)cc3)c2)CC1,?,19.3,-64.5*,-2.0,-63.3*,-32.0
SMILES,Chronic BCR inh,D1 ag,D1 antag,D1 potentiator,DRD3 antagonist,D3 ag
O=C(CCN1CCC(c2ccccc2)C1)c1ccccc1 (centres undefined),?,5.8,-15.8,0.6,?,-27.2
CC(C)N=c1scc(-c2cccs2)n1/N=C/c1ccc(O)c(O)c1O,-9.8%,8.3,-5.8,-3.2,49.4,64.0*
CN(C)CCOc1ccccc1Cc1ccccc1,-13.1%,16.8,-17.5,-5.3,-74.5*,-81.7
CCC1(C)CC(C#N)(C#N)C(=O)NC1=O (centres undefined),.,.,.,.,12.6,3.1
COc1cc(/C=C(\C#N)c2ccccn2)ccc1OCc1ccccc1Cl,-0.1%,9.7,12.9,1.2,-23.4,-22.8
O=C(NC1CCCCC1)C(=O)N(Cc1cccnc1)C(C(=O)NCc1ccco1)c1ccccc1 (centres undefined),-0.3%,0.8,-35.2*,-1.4,.,.
COc1ccc(S(=O)(=O)N2CCCC(C(=O)NCc3ccncc3)C2)cc1Cl (centres undefined),3.9%,14.2,4.5,-1.1,-71.0*,-1.1
COc1ccc(C(CNC(=O)c2ccc(-c3ccccc3Cl)o2)N2CCCC2)cc1 (centres undefined),.,.,.,.,-121.0*,-2.4
Cc1ccc(CN2C(=O)N(c3ccc(C)c(Cl)c3)S(=O)(=O)c3ccccc32)cc1,16.0%,4.3,-17.1,-1.6,.,-1.2
CCOC(=O)C1=C(COC(=O)c2ncc(Cl)c(Cl)c2Cl)NC(=O)NC1C (centres undefined),?,-1.8,-48.8*,-4.3,12.8,-2.4
Oc1cnc2ccccc2c1CN1CCOCC1,1.9%,4.4,3.7,-0.6,-77.5*,-3.3
CCOc1ccc(-n2c(=O)c3c(C)c(C)sc3n(Cc3ccccc3C)c2=O)cc1,.,-1.3,-73.4*,5.3,.,0.2
Cc1cccc(CN2CCN(C3CN(C4CCCC4)S(=O)(=O)C3)CC2)c1 (centres undefined),.,.,.,.,?,-10.8
O=C(Cn1ncc(Cl)c(Cl)c1=O)N1CCc2ccccc21,?,1.4,-20.6,-2.7,?,0.6
CC(C)(C)NC(=S)Nc1cccc(C(F)(F)F)c1,-17.7%,30.9*,-0.5,-9.3,3.2,1.2
CCOC(=O)c1c(CN2CCOCC2)oc2ccc(OC(C)=O)cc12,-1.5%,2.3,-11.3,-0.2,2.1,1.0
CCOc1ccc(CNC(=O)C2CCCN(S(=O)(=O)N(C)c3ccc(F)cc3)C2)cc1OC (centres undefined),.,34.5*,-26.6,-5.5,.,5.4
COc1cc(O)c(C(CCN2CCN(c3ccccc3)CC2)c2cc(OC)c(OC)c(OC)c2)c(OC)c1 (centres undefined),-11.5%,4.2,-86.9*,-12.2,-137.4*,-71.6
CCN(CC)S(=O)(=O)c1ccc2c(c1)N(CC(=O)NCCCN1CCN(c3cc(Cl)ccc3C)CC1)C(=O)CO2,.,15.0,-18.4,-5.4,.,-17.1
CCCn1c(N)c(N(CCOC)C(=O)c2ccccc2)c(=O)[nH]c1=O,0.4%,4.5,-35.8*,0.5,13.6,22.7
CC(=O)N1CC(C)Sc2ccc(S(=O)(=O)NCCc3ccccc3)cc21 (centres undefined),-1.4%,26.1,-10.2,-4.8,24.4,4.3
COC(=O)[C@@]12C[C@@H](CC(=O)NCc3cccc4ccccc34)C(=O)N(Cc3ccccc3)C1=CCC(C)(C)C2,.,.,.,.,3.4,-2.5
CN1CCN(C2=Cc3ccccc3Sc3cc(F)ccc32)CC1,-1.7%,8.1,-62.2*,-9.4,-0.4,0.5
